# Source: PubChem BioAssay (EPA / NIEHS)
# Active and inactive are the calls of the source. The calls were made as follows: active = hit-call score of the fitted dose curve at least 0.9, where 1 is the maximum; inactive = score below 0.9.
# Experiment: IUF_NPC2a_radial_glia_migration_120hr: Leibniz Research Institute for Environmental Medicine (IUF) 120-hour Neural Progenitor Cell Migration Assay for Radial Glia Migration (NPC2a) (AID 2284298)
# In short: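 Hoechst-stained nuclei imaged at 120 h; algorithm maps sphere core by densest nuclei, sets migration edge at density threshold, gives radial glia migration distance (um) per well vs DMSO. hNPC spheres (0.3 mm), PDL/laminin, DMEM/F12 3:1 + 1% N2.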
Compound,AC50,outcome
C[n+]1ccc(-c2cc[n+](C)cc2)cc1,1.98 µM (active),–
C/C(=C/C=C/[C@@H](C)C(=O)O)[C@H]1CN[C@H](C(=O)O)[C@H]1CC(=O)O,–,inactive
CP(=O)(O)CCC(N)C(=O)O (configuration not stated),–,inactive
[O-][Cl+3]([O-])([O-])O,–,inactive
CCOP(=S)(OCC)SCS(=O)C(C)(C)C (configuration not stated),–,inactive
C[n+]1ccc(-c2ccccc2)cc1,–,inactive
Cn1nc(C(F)(F)F)c(CS(=O)(=O)C2=NOC(C)(C)C2)c1OC(F)F,33.8 µM (active),–
CC1(C)C(C=C(Cl)c2ccc(Cl)cc2)C1C(=O)OC(C#N)c1ccc(F)c(Oc2ccccc2)c1 (configuration not stated),–,inactive
CCOP(=O)(Oc1cnc(C(C)(C)C)nc1)OC(C)C (configuration not stated),–,inactive
CC1(C)[C@H](C=C(Cl)Cl)[C@H]1C(=O)OCc1c(F)c(F)cc(F)c1F,–,inactive
CC(=O)[O-].CC(=O)[O-].O.O.O.[Pb+2],–,inactive
CC1(C)C(C=C(Cl)Cl)C1C(=O)O[C@H](C#N)c1cccc(Oc2ccccc2)c1 (some centres not stated),–,inactive
CCOP(=O)(OCC)OC(Cl)C(Cl)(Cl)Cl (configuration not stated),–,inactive
CCOP(=O)(OCC)SCSC(C)(C)C,0.875 µM (active),–
CC1(C)[C@@H](C=C(Cl)Cl)[C@@H]1C(=O)O[C@@H](C#N)c1ccc(F)c(Oc2ccccc2)c1,–,inactive
COP(=O)(OC)SCN1C(=O)c2ccccc2C1=O,–,inactive
CC(=O)[O-].[Tl+],44.2 µM (active),–
